The values that follow come from PubChem BioAssay.

Where “and” joins values, the source holds several entries; their conditions need not be identical. Equal values may be shown once. Some structures have more than one record in an assay (separate samples or runs), and their calls can disagree. Calls of active or inactive are those of the source.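 How the source made its calls, unless noted: active means compounds whose cell count with miR-34 switched on is under 0.7 times the count with it off; inactive means the rest.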

Experiment [1] can be described thus: liver-stage malaria parasite growth inhibition, primary screen, cell-based, HepG2, luciferase luminescence, HepG2 viability (AID 624349; in the data active means parasite load remaining mostly below about 12%, no sharp cut-off; inactive means mostly above about 10%;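 further: 100% = mean of DMSO negative control wells on the same plate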). The settings on record: P. berghei liver stage in HepG2, luciferase luminescence, concentration not given here; parasite load remaining: stronger effect = lower value; viability: measured here: HepG2 viability without parasites.
Experiment [2] is described as follows: sensitizers of A549 cells to miR-34 induction, primary screen, imaging, A549 dox-inducible miR-34, nuclei and caspase counts (AID 1347080). The settings on record: A549 miR-34 inducible, Hoechst nuclei count, 48 h.
Experiment [3] can be described thus: survival rescue of mitochondrial mutant cells in low glucose, primary screen, MELAS cybrids, Rieske KO mouse fibroblasts, CellTiter-Glo (AID 1508586;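 active means mean z-score across replicates of 1.96 or higher in either the MELAS or the Rieske mutant cell line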;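 further: z relative to plate mean and SD of compound and empty wells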). (In ATP-based viability assays light output follows the ATP content of the culture.)
Experiment [4] in a line: viability rescue of complex I mutant cybrids, primary screen, cell-based, galactose medium, ATP luminescence (AID 1645843;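 active means z-score of at least 1.8 in each of two replicates, scored against plate mean and spread of sample wells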;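 further: positive z means more ATP and so rescue of galactose-driven cybrid death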). The settings on record: complex I mutant cybrid cells, 72 h, stronger effect = higher value.
The mark [5] stands for this setting: stronger effect = lower value, cell number ratio, induced over uninduced.
Setting [6] is: measured here: relative caspase fold change +Dox/-Dox.
Where [7] appears, read: measured here: total cells with miR-34 induction, stronger effect = lower value.
Where [8] appears, read: measured here: total cells without miR-34 induction.
The mark [9] stands for this setting: MELAS cybrid survival, CellTiter-Glo 48 h, stronger effect = higher value.
The mark [10] stands for this setting: Rieske KO mouse fibroblast survival, CellTiter-Glo 72 h.

`N.N.O=C(O)CO.[Pt]`: in experiment [1], the parasite load remaining was 50.4% (inactive). Besides, the viability in experiment [1] is 108%. In addition, the fold change in experiment [2] (setting [5]) was 0.961 (inactive); in experiment [2] (setting [6]), 1.22. For the same molecule, the cell count in experiment [2] (setting [7]) was 10100; in experiment [2] (setting [8]), 10500. For the same molecule, the z-score was -0.923 (inactive) in experiment [3] (setting [9]), -1.2 in experiment [3] (setting [10]) and 0.195 (inactive) in experiment [4].
Turning to `CO/N=C(\C(=O)N[C@@H]1C(=O)N2C(C(=O)[O-])=C(C[N+]3(C)CCCC3)CS[C@H]12)c1csc(N)n1`, in experiment [1], the parasite load remaining was 37.1% (inactive). Also, the viability in experiment [1] amounted to 100%. The fold change in experiment [2] (setting [5]) was 0.872 (inactive); in experiment [2] (setting [6]), 1.15. Moreover, the cell count came to 9480 in experiment [2] (setting [7]) and 10900 in experiment [2] (setting [8]). Moreover, the z-score is -0.344 (inactive) in experiment [3] (setting [9]), 0.0422 in experiment [3] (setting [10]) and 0.485 (inactive) in experiment [4].
Turning to `CCCCn1c(=O)c2c(ncn2CC(C)=O)n(CCCC)c1=O`, the parasite load remaining in experiment [1] is 49% (inactive). In experiment [1], the viability was 100%. Also, the fold change in experiment [2] (setting [5]) was 0.978 (inactive); in experiment [2] (setting [6]) it was 1.23. In addition, the cell count in experiment [2] (setting [7]) was 10200; in experiment [2] (setting [8]), 10400. Moreover, the z-score was 0.541 (inactive) in experiment [3] (setting [9]), 0.0406 in experiment [3] (setting [10]) and 0.875 (inactive) in experiment [4].
Consider `CCC(=O)OC(OP(=O)(CCCCc1ccccc1)CC(=O)N1C[C@H](C2CCCCC2)C[C@H]1C(=O)O)C(C)C` (stereo not given in full), for which, in experiment [1], the parasite load remaining is 49.8% (inactive). In addition, in experiment [1], the viability stood at 108%. Also, the fold change is 0.948 (inactive) in experiment [2] (setting [5]) and 2.49 in experiment [2] (setting [6]). The cell count in experiment [2] (setting [7]) came out at 10100; in experiment [2] (setting [8]), 10700. The z-score in experiment [3] (setting [9]) is 0.354 (inactive) and -0.69 (inactive); in experiment [3] (setting [10]), -0.176 and -1.17; in experiment [4], 0.59 (inactive).
For the molecule `CCCCC(C)(O)C/C=C/[C@H]1[C@H](O)CC(=O)[C@@H]1CCCCCCC(=O)OC` (stereo not given in full), in experiment [1], the parasite load remaining is 25.9% (inactive). In addition, in experiment [1], the viability turned out to be 64%. Besides, the fold change in experiment [2] (setting [5]) was 1.01 (inactive) and 0.901 (inactive); in experiment [2] (setting [6]), 1.23 and 1.3. In addition, the cell count in experiment [2] (setting [7]) was 5920 and 9930; in experiment [2] (setting [8]), 5880 and 11000. Further, the z-score in experiment [3] (setting [9]) was -0.242 (inactive) and 0.112 (inactive); in experiment [3] (setting [10]), -0.698 and -0.238; in experiment [4], 0.245 (inactive).
For `COC(=O)c1ccc(=O)c2nc3/c(=C/O)c(O)cc(=O)c3[nH]c12`, the parasite load remaining in experiment [1] was 91.5% (inactive). Also, in experiment [1], the viability was determined as 96.5%. Also, the fold change was 0.984 (inactive) in experiment [2] (setting [5]) and 1.28 in experiment [2] (setting [6]). The cell count turned out to be 3340 in experiment [2] (setting [7]) and 3400 in experiment [2] (setting [8]). In addition, the z-score in experiment [3] (setting [9]) is 0.379 (inactive); in experiment [3] (setting [10]), -0.491; in experiment [4], -0.55 (inactive).
`Cc1c(N)nc([C@H](CC(N)=O)NC[C@H](N)C(N)=O)nc1C(=O)N[C@@H](C(=O)N[C@H](C)[C@@H](O)[C@H](C)C(=O)N[C@@H](C(=O)NCCc1nc(-c2ncc(C(=O)NCCC[S+](C)C)s2)cs1)[C@@H](C)O)[C@@H](O[C@@H]1O[C@@H](CO)[C@@H](O)[C@H](O)[C@@H]1O[C@@H]1O[C@H](CO)[C@@H](O)[C@@H](OC(N)=O)[C@@H]1O)c1cnc[nH]1`: the parasite load remaining in experiment [1] was 89.5% (inactive). Also, the viability in experiment [1] was found to be 111%. Besides, the figures for the fold change in experiment [2] (setting [5]) and in experiment [2] (setting [6]) were 0.865 (inactive) and 1.1, respectively. The cell count was determined as 4410 in experiment [2] (setting [7]) and 5100 in experiment [2] (setting [8]). The values for the z-score in experiment [3] (setting [9]), in experiment [3] (setting [10]) and in experiment [4] were -1.31 (inactive), -1.18 and -1.23 (inactive), respectively.
`CC1/C=C/C=C/CC/C=C/C=C/C=C/C=C/C(O[C@@H]2O[C@H](C)[C@@H](O)[C@H](N)[C@@H]2O)CC(O)C(C(=O)O)C(O)CC(=O)CC(O)C(O)CCC(O)CC(O)CC(O)CC(=O)OC(C)C(C)C1O` (stereo not given in full): in experiment [1], the parasite load remaining is 90.8% (inactive) and 24.4% (inactive). Further, in experiment [1], the viability was 111% and 90.5%. For the same molecule, the fold change was 0.86 (inactive) and 0.844 (inactive) in experiment [2] (setting [5]); 1.56 and 1.28 in experiment [2] (setting [6]). The cell count was 9420 and 8760 in experiment [2] (setting [7]); 11000 and 10400 in experiment [2] (setting [8]). The z-score in experiment [3] (setting [9]) was 2.26 (active) and 0.353 (inactive); in experiment [3] (setting [10]) it was 0.0499 and 0.288; in experiment [4] it was 0.5 (inactive).
For `CC(C)C[C@@H](NC(=O)[C@H](Cc1ccccc1)NC(=O)c1cnccn1)B(O)O`, the parasite load remaining in experiment [1] is -0.325% (inactive). Besides, in experiment [1], the viability worked out at 1%. Besides, the fold change in experiment [2] (setting [5]) is 1.12 (inactive); in experiment [2] (setting [6]), 1.54. The results for the cell count in experiment [2] (setting [7]) and in experiment [2] (setting [8]) were 1190 and 1060, respectively. Also, the z-score was -1.11 (inactive) in experiment [3] (setting [9]), 0.911 in experiment [3] (setting [10]) and -2.25 (inactive) in experiment [4].
As to `CC(C)C[C@H]1C(=O)N2CCC[C@H]2[C@]2(O)O[C@](NC(=O)[C@@H]3C=C4c5cccc6[nH]c(Br)c(c56)CC4N(C)C3)(C(C)C)C(=O)N12` (stereo not given in full), the parasite load remaining in experiment [1] was 20.7% (inactive) and 22.3% (inactive). Also, the viability in experiment [1] is 50% and 138%. In addition, the fold change was 0.897 (inactive) and 0.925 (inactive) in experiment [2] (setting [5]); 1.56 and 1.14 in experiment [2] (setting [6]). Further, the cell count in experiment [2] (setting [7]) was 7190 and 8820; in experiment [2] (setting [8]), 8020 and 9530. The figures for the z-score in experiment [3] (setting [9]), in experiment [3] (setting [10]) and in experiment [4] were -0.909 (inactive), 0.597 and 0.045 (inactive), respectively.

By viability is commonly meant a read-out of living cells in per cent, often relative to untreated cells.
